Measurements: PubChem BioAssay AID1159580 (chemical genetic matrix, 2015)
The whole screen tested about 5,500 compounds, of which about 2,000 (36%) were called active. Not shown: some 18% with an inconclusive outcome. Rule as the data show it: active = normalized growth mostly below about 0.91 (no sharp cut-off); inconclusive = no clear call, values can overlap the other calls; inactive = mostly above about 0.92. The list shows a part of the results.

Assay: chemical genetic growth profiling, strain panel (AID 1159580);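 also: tested at 20 µM; growth read once vehicle control cultures reached saturation at 30 °C; 1 = growth at the plate median or of vehicle wells; lower values mean less growth of the strain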
Conditions: growth OD

Measured: normalized growth

COc1cccc(OC)c1C(=O)N[C@@H]1C(=O)N2[C@@H]1SC(C)(C)[C@@H]2C(=O)O
inactive: S. cerevisiae deletion strains, locus YJR066W, strain TOR1, stronger effect = lower value 0.974 | S. cerevisiae deletion strains, locus YJR075W, strain HOC1, stronger effect = lower value 0.998 | S. cerevisiae deletion strains, locus YKL009W, strain mrt4, stronger effect = lower value 0.946 | S. cerevisiae deletion strains, locus YKL068W, stronger effect = lower value 0.975 | S. cerevisiae deletion strains, locus YKL085W, strain MDH1 (second series), stronger effect = lower value 0.986 | S. cerevisiae deletion strains, locus YKL085W, strain MDH1, stronger effect = lower value 0.986 | S. cerevisiae deletion strains, locus YKL160W, strain elf1, stronger effect = lower value 0.978 | S. cerevisiae deletion strains, locus YKR001C, strain vps1, stronger effect = lower value 0.973 | S. cerevisiae deletion strains, locus YKR026C, strain gcn3, stronger effect = lower value 1 | S. cerevisiae deletion strains, locus YKR091W, strain srl3, stronger effect = lower value 1 | S. cerevisiae deletion strains, locus YLL001W, strain dnm1, stronger effect = lower value 0.963 | S. cerevisiae deletion strains, locus YLL026W, stronger effect = lower value 0.993 | S. cerevisiae deletion strains, locus YLL041C, strain sdh2, stronger effect = lower value 0.994 | S. cerevisiae deletion strains, locus YLR027C, strain aat2, stronger effect = lower value 0.995 | S. cerevisiae deletion strains, locus YLR039C, strain RIC1, stronger effect = lower value 1 | S. cerevisiae deletion strains, locus YLR058C, strain SHM2, stronger effect = lower value 1.01 | S. cerevisiae deletion strains, locus YLR102C, strain apc9, stronger effect = lower value 0.985 | S. cerevisiae deletion strains, locus YLR113W, strain HOG1, stronger effect = lower value 0.982 | S. cerevisiae deletion strains, locus YLR221C, strain rsa3, stronger effect = lower value 1 | S. cerevisiae deletion strains, locus YLR258W, strain gsy2, stronger effect = lower value 0.999 | S. cerevisiae deletion strains, locus YLR262C, strain YPT6 (second series), stronger effect = lower value 1 | S. cerevisiae deletion strains, locus YLR262C, strain YPT6, stronger effect = lower value 1.03 | S. cerevisiae deletion strains, locus YLR268W, strain sec22, stronger effect = lower value 0.993 | S. cerevisiae deletion strains, locus YLR320W, strain mms22, stronger effect = lower value 0.986 | S. cerevisiae deletion strains, locus YLR330W, strain CHS5, stronger effect = lower value 0.993 | S. cerevisiae deletion strains, locus YLR342W, strain FKS1 (second series), stronger effect = lower value 1.03 | S. cerevisiae deletion strains, locus YLR342W, strain FKS1, stronger effect = lower value 0.988 | S. cerevisiae deletion strains, locus YLR357W, strain rsc2, stronger effect = lower value 0.994 | S. cerevisiae deletion strains, locus YLR370C, strain arc18, stronger effect = lower value 1.01 | S. cerevisiae deletion strains, locus YLR371W, strain rom2, stronger effect = lower value 0.993 | S. cerevisiae deletion strains, locus YLR384C, strain iki3, stronger effect = lower value 0.991 | S. cerevisiae deletion strains, locus YLR418C, strain cdc73, stronger effect = lower value 0.996 | S. cerevisiae deletion strains, locus YML016C, strain PPZ1, stronger effect = lower value 1 | S. cerevisiae deletion strains, locus YML032C, strain rad52, stronger effect = lower value 0.991 | S. cerevisiae deletion strains, locus YML120C, strain ndi1, stronger effect = lower value 0.992 | S. cerevisiae deletion strains, locus YML124C, strain tub3, stronger effect = lower value 0.991 | S. cerevisiae deletion strains, locus YMR058W, strain fet3, stronger effect = lower value 1 | S. cerevisiae deletion strains, locus YMR078C, strain ctf18, stronger effect = lower value 0.995 | S. cerevisiae deletion strains, locus YMR125W, strain sto1, stronger effect = lower value 1.02 | S. cerevisiae deletion strains, locus YMR129W, stronger effect = lower value 0.992 | S. cerevisiae deletion strains, locus YMR205C, strain PFK2, stronger effect = lower value 0.991 | S. cerevisiae deletion strains, locus YMR223W, strain ubp8, stronger effect = lower value 1.01 | S. cerevisiae deletion strains, locus YMR231W, strain pep5, stronger effect = lower value 0.997 | S. cerevisiae deletion strains, locus YMR263W, strain SAP30, stronger effect = lower value 0.972 | S. cerevisiae deletion strains, locus YMR307W, strain GAS1, stronger effect = lower value 1.25 | S. cerevisiae deletion strains, locus YNL067W, strain RPL9B, stronger effect = lower value 0.962 | S. cerevisiae deletion strains, locus YNL071W, strain lat1, stronger effect = lower value 1 | S. cerevisiae deletion strains, locus YNL128W, strain TEP1, stronger effect = lower value 0.974 | S. cerevisiae deletion strains, locus YNL153C, strain GIM3, stronger effect = lower value 1.01 | S. cerevisiae deletion strains, locus YNL183C, strain NPR1, stronger effect = lower value 0.971 | S. cerevisiae deletion strains, locus YNL209W, strain ssb2, stronger effect = lower value 1.01 | S. cerevisiae deletion strains, locus YNL233W, strain BNI4, stronger effect = lower value 1.01 | S. cerevisiae deletion strains, locus YNL248C, strain rpa49, stronger effect = lower value 1.01 | S. cerevisiae deletion strains, locus YNL250W, strain rad50, stronger effect = lower value 0.921 | S. cerevisiae deletion strains, locus YNL271C, strain bni1, stronger effect = lower value 0.991 | S. cerevisiae deletion strains, locus YNL298W, strain CLA4, stronger effect = lower value 0.98 | S. cerevisiae deletion strains, locus YNL307C, strain MCK1, stronger effect = lower value 1 | S. cerevisiae deletion strains, locus YNL322C, strain KRE1 (second series), stronger effect = lower value 1.01 | S. cerevisiae deletion strains, locus YNL322C, strain KRE1, stronger effect = lower value 1 | S. cerevisiae deletion strains, locus YNR049C, strain mso1, stronger effect = lower value 0.995 | S. cerevisiae deletion strains, locus YNR052C, strain pop2, stronger effect = lower value 0.987 | S. cerevisiae deletion strains, locus YOL006C, strain TOP1, stronger effect = lower value 1.01 | S. cerevisiae deletion strains, locus YOL012C, strain htz1 0.716 | S. cerevisiae deletion strains, locus YOR001W, strain rrp6, stronger effect = lower value 0.99 | S. cerevisiae deletion strains, locus YOR061W, strain CKA2, stronger effect = lower value 1 | S. cerevisiae deletion strains, locus YOR069W, strain VPS5, stronger effect = lower value 0.999 | S. cerevisiae deletion strains, locus YOR070C, strain gyp1, stronger effect = lower value 1.01 | S. cerevisiae deletion strains, locus YOR080W, strain dia2, stronger effect = lower value 0.99 | S. cerevisiae deletion strains, locus YOR083W, strain WHI5, stronger effect = lower value 0.95 | S. cerevisiae deletion strains, locus YOR106W, strain vam3, stronger effect = lower value 0.994 | S. cerevisiae deletion strains, locus YOR136W, strain idh2, stronger effect = lower value 0.992 | S. cerevisiae deletion strains, locus YOR144C, strain elg1, stronger effect = lower value 0.989 | S. cerevisiae deletion strains, locus YOR184W, strain ser1, stronger effect = lower value 0.996 | S. cerevisiae deletion strains, locus YOR231W, strain MKK1, stronger effect = lower value 0.988 | S. cerevisiae deletion strains, locus YOR265W, strain rbl2, stronger effect = lower value 1 | S. cerevisiae deletion strains, locus YOR270C, strain vph1, stronger effect = lower value 1 | S. cerevisiae deletion strains, locus YOR290C, strain snf2, stronger effect = lower value 1 | S. cerevisiae deletion strains, locus YOR316C, strain cot1, stronger effect = lower value 0.977 | S. cerevisiae deletion strains, locus YPL051W, strain arl3, stronger effect = lower value 0.989 | S. cerevisiae deletion strains, locus YPL055C, strain LGE1, stronger effect = lower value 0.968 | S. cerevisiae deletion strains, locus YPL078C, strain atp4, stronger effect = lower value 0.97 | S. cerevisiae deletion strains, locus YPL106C, strain sse1, stronger effect = lower value 1.03 | S. cerevisiae deletion strains, locus YPL240C, strain hsp82, stronger effect = lower value 0.999 | S. cerevisiae deletion strains, locus YPL241C, strain CIN2, stronger effect = lower value 1 | S. cerevisiae deletion strains, locus YPL256C, strain CLN2, stronger effect = lower value 1.06 | S. cerevisiae deletion strains, locus YPR141C, strain kar3, stronger effect = lower value 0.972 | S. cerevisiae deletion strains, locus YPR163C, strain tif3, stronger effect = lower value 0.987 | S. cerevisiae deletion strains, locus YPR167C, strain met16, stronger effect = lower value 0.979 | S. cerevisiae deletion strains, strain wtn01, stronger effect = lower value 1.01 | S. cerevisiae strains, strain wild type, stronger effect = lower value 1
